DT40 TDP1 no CPT = qHTS for Inhibitors of human tyrosyl-DNA phosphodiesterase 1 (TDP1): qHTS in cells in absence of CPT | DT40 Tdp1-/- hTDP1 cells, no CPT, ATP luminescence, 48 h | Potency, µM (series often up to 46.2 µM), for inactives: at the top dose activity change, negative = growth inhibition, most hits filed as inhibitors | 15% of 420,000 active | AID 686978, 2013; note: nearly all actives have a fitted effect of over 55% in size
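No-CPT arm: Tdp1-/-;hTDP1 DT40 cells (400/well) plus compounds, incubated ≥48 hr at 37 °C. Readout CellTiter-Glo luminescence.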
HT1080 IDH1KD tx = qHTS for induction of synthetic lethality in tumor cells producing 2HG: qHTS for the HT-1080-IDH1KD cell line; HT-1080 IDH1 knockdown viability, ATP luminescence, 48 h; 2% of 360,000 active; Potency, µM (series often up to 46.1 µM), inactives show top-dose activity, negative = toxicity, usual class: cytotoxic;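 note: 0% = DMSO wells and -100% = cell-free medium wells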
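Viability of IDH1-knockdown HT-1080 fibrosarcoma cells was assessed by CellTiter-Glo after 48 h at 37 °C with titrated compound; concentration-effect curves were classified by fit quality and response size.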
HT1080-NT tox = qHTS for induction of synthetic lethality in tumor cells producing 2HG: qHTS for the HT-1080-NT fibrosarcoma cell line | HT-1080-NT fibrosarcoma viability, CellTiter-Glo ATP luminescence, 48 h | Potency, µM (series often up to 46.1 µM), inactives show top-dose activity, negative = less viability, most hits filed as cytotoxic | 1.6% of 360,000 active;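 note: NT is the 2HG producing partner of a matched IDH1 knockdown line; 0% = DMSO-treated cells and -100% = media-only wells without cells; nearly all actives have a fitted effect of over 55% in size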
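Fibrosarcoma NT cells, 750 per well in 5% FBS RPMI, were exposed to compound for 48 hours. Viability: CellTiter-Glo luminescence.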
KB-3-1 cytotox = qHTS assay for MDR1-selective chemotherapeutics: Primary screen using the parental adenocarcinoma cell KB-3-1 | KB-3-1 viability, CellTiter-Glo ATP luminescence, 72 h | Potency, µM (doses to about 46.1 µM), usual class: cytotoxic | 1.4% of 400,000 active | AID 1347075, 2019; note: nearly all actives have a fitted effect of over 60% in size
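Multi-concentration cytotoxicity screen in KB-3-1 cells grown in DMEM lacking phenol red with 10% FBS. After 72 h at 37 °C with compound, ATP-dependent luminescence was recorded.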
DT40 TDP1 CPT = qHTS for Inhibitors of human tyrosyl-DNA phosphodiesterase 1 (TDP1): qHTS in cells in presence of CPT. chicken DT40 Tdp1-/-;hTDP1 cells + 20 nM CPT, ATP luminescence, 48 h. Potency, µM (series often up to 46.2 µM), for inactives: at the top dose activity change, negative = growth inhibition, most hits filed as inhibitors. 12% of 420,000 active. AID 686979, 2013; note: nearly all actives have a fitted effect of over 55% in size
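Chicken DT40 Tdp1-/- cells stably complemented with human TDP1 were seeded at 400 cells/well in medium containing 20 nM camptothecin, exposed to pin-transferred compounds, and grown at 37 °C for at least 48 hr. Viability was read as ATP luminescence.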
KB-V1 MDR tox = qHTS assay for MDR1-selective chemotherapeutics: Primary screen using the drug-selected MDR subline cells KB-V1; 3.4% of 400,000 active; AID 1347076, 2019; Potency, µM (series often up to 46.1 µM), usual class: cytotoxic; KB-V1 MDR cells viability, CellTiter-Glo, 72 h; note: nearly all actives have a fitted effect of over 60% in size
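Readout: CellTiter-Glo luminescence, 10 min after addition. Cells: KB-V1 MDR subline, 72 h at 37 degrees C with compound. Analysis: corrected, normalized data fitted to concentration-effect curves.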
Starred values were filed as active, the others as inactive; [ ] = remark or other dose. Rows were chosen to be rich in hits. Some 19% of all compounds tested hit in one or more screens of this group. Calls come from the whole dose curve; as a rule, active = well fitted curve in the direction sought with a large enough effect; inconclusive = small, poorly fitted or top-dose-only effect, or another doubt; inactive = no such curve, though single readings can be large; an effect the other way counts as inactive or inconclusive. Unless noted, % is set by controls: 0 for no effect and ±100 for the full control effect; potency is the fitted concentration of half-maximal effect.

`Oc1cccnc1Sc1cccc(C(F)(F)F)c1` gave DT40 TDP1 no CPT inconclusive, HT1080 IDH1KD tx -12.9%, HT1080-NT tox -3.0%, KB-3-1 cytotox inactive, DT40 TDP1 CPT -40.0% and KB-V1 MDR tox inactive.
For CCC(=O)N1CCc2cc(S(=O)(=O)Nc3ccc4c(c3)OCCO4)ccc21 the results were DT40 TDP1 no CPT 5.17µM*, HT1080 IDH1KD tx inconclusive, HT1080-NT tox -14.9%, KB-3-1 cytotox inactive, DT40 TDP1 CPT 9.2µM* and KB-V1 MDR tox inactive.
`CCCCCCCCCCCC[N+](C)(C)Cc1ccccc1` gave DT40 TDP1 no CPT 1.68µM* and DT40 TDP1 CPT 1.5µM*.
Screening CCCCC(=O)Nc1ccc(NCc2ccc(C)s2)cc1 returned DT40 TDP1 no CPT 3.66µM*, HT1080 IDH1KD tx -17.2%, HT1080-NT tox -28.4%, KB-3-1 cytotox inactive, DT40 TDP1 CPT inconclusive and KB-V1 MDR tox inactive.
CCOC(=O)c1ccc2nc(Nc3nc4ccc(F)cc4s3)sc2c1 was read as DT40 TDP1 no CPT inconclusive, HT1080 IDH1KD tx -0.4%, HT1080-NT tox -0.4%, KB-3-1 cytotox inactive, DT40 TDP1 CPT -21.9% and KB-V1 MDR tox inconclusive.
For C#Cc1ccc(CN2CCC(C(=O)Nc3ccc(Oc4ccccc4)nc3)CC2)cc1 the results were DT40 TDP1 no CPT inconclusive, HT1080 IDH1KD tx inconclusive, HT1080-NT tox -29.7%, KB-3-1 cytotox inconclusive, DT40 TDP1 CPT 14.6µM* and KB-V1 MDR tox inconclusive.
Screening CCCCOC(=O)c1c(N)n(-c2ccc(OC)cc2OC)c2nc3ccccc3nc12 returned DT40 TDP1 no CPT 16.4µM*, KB-3-1 cytotox inactive, DT40 TDP1 CPT 11.6µM* and KB-V1 MDR tox inactive.
Screening CC[n+]1c(C)sc2cc(OC)ccc21 returned DT40 TDP1 no CPT 2.91µM*, HT1080 IDH1KD tx -10.4%, HT1080-NT tox -5.8%, KB-3-1 cytotox inactive, DT40 TDP1 CPT 2.59µM* and KB-V1 MDR tox inactive.
`COc1ccc([C@H]2C[C@@H](O)[C@H](n3cc(C4CC4)nn3)CN2C(=O)C2CCCCC2)cc1` gave DT40 TDP1 no CPT inconclusive, HT1080 IDH1KD tx -10.9%, HT1080-NT tox -3.2%, KB-3-1 cytotox inactive, DT40 TDP1 CPT -23.8% and KB-V1 MDR tox inactive.
Screening COc1ccc(OC)c(/C=N/NC(=O)c2ccc(=O)[nH]n2)c1 returned DT40 TDP1 no CPT -10.5%, HT1080 IDH1KD tx -0.7%, HT1080-NT tox -2.4%, KB-3-1 cytotox inactive, DT40 TDP1 CPT 2.8% and KB-V1 MDR tox inconclusive.
Screening CCNC(=O)C1CCCN(C(=O)c2ccc3c(c2)OCO3)CC1 (stereo not drawn) returned DT40 TDP1 no CPT 6.0%, HT1080 IDH1KD tx 23.7%, HT1080-NT tox inconclusive, KB-3-1 cytotox inactive, DT40 TDP1 CPT -14.6% and KB-V1 MDR tox inactive.
Screening CCN1CCCc2cc(CN(CCN3CCOCC3)C(=S)Nc3ccc(C)cc3)ccc21 returned DT40 TDP1 no CPT 18.4µM*, HT1080 IDH1KD tx -15.8%, HT1080-NT tox -0.3%, KB-3-1 cytotox inactive, DT40 TDP1 CPT 29.1µM* and KB-V1 MDR tox inconclusive.
`COc1ccc(NC(=O)N(Cc2cc3cc(OC)ccc3[nH]c2=O)CC2CCCO2)cc1` (stereo not drawn) gave DT40 TDP1 no CPT inconclusive, HT1080 IDH1KD tx 0.1%, HT1080-NT tox -8.3%, KB-3-1 cytotox inactive, DT40 TDP1 CPT inconclusive and KB-V1 MDR tox inactive.
For Cc1ccc(C(NC(=O)C2CCN(CCOc3ccccc3)CC2)c2ccccn2)cc1 (stereo not drawn) the results were DT40 TDP1 no CPT inconclusive, HT1080 IDH1KD tx -12.2%, HT1080-NT tox -16.4%, KB-3-1 cytotox inactive, DT40 TDP1 CPT inconclusive and KB-V1 MDR tox inactive.
`O=[N+]([O-])c1ccc(O)c2cccnc12` gave DT40 TDP1 no CPT -10.8%, HT1080 IDH1KD tx 0.1%, HT1080-NT tox 9.5%, KB-3-1 cytotox inactive, DT40 TDP1 CPT -4.1% and KB-V1 MDR tox inactive.
For CCC(=O)C1=C(c2ccc(F)cc2)N(C(=O)CC)n2c(nnc2-c2ccc(OC)cc2)S1 the results were DT40 TDP1 no CPT 2.91µM*, KB-3-1 cytotox inactive, DT40 TDP1 CPT 4.11µM* and KB-V1 MDR tox inactive.
Screening Cc1ccc(-n2ncc(C(=O)NCCN3CCN(C)CC3)c2C2CCN(C(=O)OC(C)(C)C)CC2)c(C)c1 returned DT40 TDP1 no CPT inconclusive, KB-3-1 cytotox inactive, DT40 TDP1 CPT -27.3% and KB-V1 MDR tox inconclusive.
Screening C[C@H](CO)N1C[C@H](C)[C@H](CN(C)C(=O)Nc2ccccc2)OCc2cnnn2CCCC1=O returned DT40 TDP1 no CPT -12.6%, HT1080 IDH1KD tx 13.4%, HT1080-NT tox 5.7%, KB-3-1 cytotox inactive, DT40 TDP1 CPT 8.0% and KB-V1 MDR tox inactive.
Screening OC(c1ccc(-c2ccccc2)cc1)c1ncc(-c2ccccc2F)[nH]1 (stereo not drawn) returned DT40 TDP1 no CPT inconclusive, HT1080 IDH1KD tx inconclusive, HT1080-NT tox inconclusive, KB-3-1 cytotox inactive, DT40 TDP1 CPT inconclusive and KB-V1 MDR tox inactive.
Screening NC(=S)N=Nc1ccc(NN=C(N)N)cc1 returned DT40 TDP1 no CPT 1.46µM*, HT1080 IDH1KD tx inconclusive, HT1080-NT tox inconclusive, KB-3-1 cytotox inactive, DT40 TDP1 CPT 1.3µM* and KB-V1 MDR tox inconclusive.
CN(C)Cc1ccccc1-c1nccc(NC2CC2)n1 was read as DT40 TDP1 no CPT 15.2% and DT40 TDP1 CPT 3.1%.
For CC(=O)Nc1cccc(-c2csc(Nc3ccc(C)cn3)n2)c1 the results were DT40 TDP1 no CPT inconclusive, HT1080 IDH1KD tx inconclusive, HT1080-NT tox inconclusive, KB-3-1 cytotox inactive, DT40 TDP1 CPT -28.5% and KB-V1 MDR tox inactive.
Screening O=C(CCc1ccccc1)Nc1nc2c(F)cc(F)cc2s1 returned DT40 TDP1 no CPT 13µM*, HT1080 IDH1KD tx -3.7%, HT1080-NT tox 2.2%, KB-3-1 cytotox inactive, DT40 TDP1 CPT inconclusive and KB-V1 MDR tox inactive.
Screening Cc1nn(-c2ccccc2)c(OC(=O)c2ccc(Br)cc2)c1S(=O)(=O)c1ccccc1 returned DT40 TDP1 no CPT -1.6%, KB-3-1 cytotox inactive, DT40 TDP1 CPT -5.7% and KB-V1 MDR tox inactive.
